# Activity calls are given as the source filed them. Rule for the calls: active = hit-call score of the fitted dose curve at least 0.9, where 1 is the maximum; inactive = score below 0.9.
# Experiment: ATG_TA_CIS: Attagene CIS-FACTORIAL HepG2 Assay for human TA Basal Promoter (AID 2282964)
# Settings: HepG2 Attagene CIS-factorial TA basal promoter reporter; actives raise or lower the signal
# Experimental: ATG_CIS is a cell-based, multiplexed-readout assay that uses HepG2, a human liver cell line, with measurements taken at 24 hours after chemical dosing in a 24-well plate.ATG_TA_CIS is one of 52 assay component(s) measured or calculated from the ATG_CIS assay. It is designed to make measurements of mRNA induction, a form of inducible reporter, as detected with fluorescence intensity signals by Reverse transcription polymerase chain reaction (RT-PCR) and Capillary electrophoresis technology.Data from the assay component ATG_TA_CIS was analyzed into 1 assay endpoint. This assay endpoint, ATG_TA_CIS, was analyzed with bidirectional fitting relative to DMSO as the negative control and baseline of activity. Using a type of inducible reporter, measures of mRNA for gain or loss-of-signal activity can be used to understand the background control at the transcription factor-level as they relate to the gene . Furthermore, this assay endpoint can be referred to as a secondary readout, because this assay has produced multiple assay endpoints where this one serves a background control function. To generalize the intended target to other relatable targets, this assay endpoint is annotated to the background measurement intended target family, where the subfamily is internal marker.
# Human liver HepG2 cells are transiently transfected with multiple reporter transcription units (MRTUs) in 6-well plates using FuGene 6 reagent (Roche; 3 ml FuGene/1 mg DNA). The MRTU constructs are regulated by a cis-regulating element (promoter). […] A major difference between the CIS and TRANS system is that in CIS activities of endogenous TFs are measured, whereas the TRANS assay evaluates changes in activities of exogenous, chimeric NR-Gal4 proteins. […] At the end of 24 hour incubation, total RNA was isolated using TriZol reagent (Invitrogen). The isolated RNA is then reverse-transcribed using oligo(dT) primer and Mo-MLV reverse transcriptase (Invitrogen) with DNAse I (Ambion) treatment for 30 min. The one-tenth of the produced cDNA was amplified by PCR using Taq DNA polymerase (Invitrogen) and two reporter sequence-specific primers. The PCR products were fluorescently labeled by primer extension with 6-arboxyfluorescein (6-FAM) 5'-labeled reporter sequence-specific primer (2 min at 95 C, 20 s at 68 C and 10 min at 72 C) and these products were digested with 5U of HpaI (New England Biolabs) for 2h at 37 C. The fragments were purified using Qiaquick PCR columns (Qiagen), analyzed on an ABI 3130xL genetic analyzer (Applied Biosystems) with peak positions identified by using a set of X-rhodamine (ROX)-labeled MapMarker1000 molecular weight standards (BioVentures). The raw capillary electrophoresis data was processed using Attagraph software (Attagene).
SMILES,outcome,AC50
C[N+](C)(C)Cc1ccccc1,inactive,
C=CC(=O)[O][Sn]([CH2]CCC)([CH2]CCC)[CH2]CCC,inactive,
O=C1C[C@@H]2OCC=C3CN4CC[C@]56c7ccccc7N1[C@H]5[C@H]2[C@H]3C[C@H]46,inactive,
C[CH2][Hg][S]c1ccccc1C(=O)O,inactive,
BrCC(Br)c1ccccc1 (stereo not given),inactive,
CCOC(=O)C(SP(=S)(OC)OC)c1ccccc1 (stereo not given),inactive,
Cc1cc(Cl)ccc1OCCCC(=O)O,inactive,
O=C(O)COc1ccc(Cl)cc1,inactive,
C=CC(=O)NC(C)(C)CC(C)=O,inactive,
CCOc1cc(C=O)ccc1O,inactive,
O=S(=O)(c1ccc(Cl)cc1)c1cc(Cl)c(Cl)cc1Cl,inactive,
CS(=O)(=O)c1ccc(C(=O)C2C(=O)CCCC2=O)c(Cl)c1COCC(F)(F)F,inactive,
Cc1ccccc1OP(=O)(Oc1ccccc1)Oc1ccccc1,inactive,
CNC(=O)CSP(=O)(OC)OC,inactive,
Cc1ccc(OP(=O)(Oc2ccc(C)cc2C)Oc2ccc(C)cc2C)c(C)c1,inactive,
CC(C)[N+](=O)[O-],inactive,
O=C(CBr)c1ccc(O)cc1,inactive,
CC(C)(C)c1ccccc1O,inactive,
N#CCC#N,inactive,
N#Cc1ccc(Cl)cc1,inactive,

SMILES,outcome,AC50
N#CCCC(Br)(C#N)CBr (stereo not given),inactive,
CCCCCCCCCCCCc1cccc(S(=O)(=O)O)c1,inactive,
Cc1cc(Cl)ccc1OC(C)C(=O)O (stereo not given),inactive,
Clc1cccc(Cl)c1Cl,inactive,
c1ccc2sc(SNC3CCCCC3)nc2c1,inactive,
C=CCc1ccccc1O,inactive,
O=CCCl,,182 µM (active)
Oc1ccc(Cc2ccc(O)cc2)cc1,inactive,
OCCN(CCO)CCO,inactive,
CC(C)(C#N)N=NC(C)(C)C#N,inactive,
Nc1ncn[nH]1,inactive,
O=[N+]([O-])c1cc([As](=O)(O)O)ccc1O,inactive,
CCCSP(=S)(OCC)Oc1ccc(Cl)cc1Cl (stereo not given),inactive,
CCNc1nc(NCC)nc(SC)n1,inactive,
CCC[CH2][Sn]([CH2]CCC)([CH2]CCC)[CH2]CCC,,17.1 µM (active)
CCCCOC(C)=O,inactive,
COC(=O)Nc1cccc(OC(=O)Nc2cccc(C)c2)c1,inactive,
CC1(C)COP(Oc2ccccc2)OC1,inactive,
O=[N+]([O-])c1c2ccccc2cc2ccccc12,inactive,
CC(=O)CN(CC(C)=O)N=O,inactive,
